Each structure is given as a SMILES string. Inconclusive results are not listed. Calls of active or inactive are those of the source. Rule for the calls: active = hit-call score of the fitted dose curve at least 0.9, where 1 is the maximum; inconclusive = response in the unintended direction; inactive = score below 0.9.

What is called AC50 is the midpoint of the concentration-response curve, whichever way the signal moves.

This experiment deals with human Lymphocyte-cell Factor Kinase (Lck), LCK (gene 3932) (UniProt P06239). Briefly: NVS_ENZ_hLck: NovaScreen (NVS) Enzymatic Assay for human Lymphocyte-cell Factor Kinase (Lck). As for the experimental part: NVS_ENZ_hLck is a biochemical, single-readout assay that uses extracted gene-proteins in a cell-free assay. Measurements were taken 1 hour after chemical dosing in a 384-well plate.NVS_ENZ_hLck is one of one assay component(s) measured or calculated from the NVS_ENZ_hLck assay. It is designed to make measurements of enzyme activity, a form of enzyme reporter, as detected with fluorescence intensity signals by Fluorescence and electrophoretic mobility shift technology.Data from the assay component NVS_ENZ_hLck was analyzed into 1 assay endpoint. This assay endpoint, NVS_ENZ_hLck, was analyzed in the positive analysis fitting direction relative to DMSO as the negative control and baseline of activity. Using a type of enzyme reporter, loss-of-signal activity can be used to understand changes in the enzymatic activity as they relate to the gene LCK. Furthermore, this assay endpoint can be referred to as a primary readout, because this assay has produced […] where this one serves a enzymatic activity function. To generalize the intended target to other relatable targets, this assay endpoint is annotated to the kinase intended target family, where the subfamily is non-receptor tyrosine kinase.
human Lymphocyte-cell Factor Kinase (Lck), LCK (gene 3932), sequence (P06239 whole entry, looked up): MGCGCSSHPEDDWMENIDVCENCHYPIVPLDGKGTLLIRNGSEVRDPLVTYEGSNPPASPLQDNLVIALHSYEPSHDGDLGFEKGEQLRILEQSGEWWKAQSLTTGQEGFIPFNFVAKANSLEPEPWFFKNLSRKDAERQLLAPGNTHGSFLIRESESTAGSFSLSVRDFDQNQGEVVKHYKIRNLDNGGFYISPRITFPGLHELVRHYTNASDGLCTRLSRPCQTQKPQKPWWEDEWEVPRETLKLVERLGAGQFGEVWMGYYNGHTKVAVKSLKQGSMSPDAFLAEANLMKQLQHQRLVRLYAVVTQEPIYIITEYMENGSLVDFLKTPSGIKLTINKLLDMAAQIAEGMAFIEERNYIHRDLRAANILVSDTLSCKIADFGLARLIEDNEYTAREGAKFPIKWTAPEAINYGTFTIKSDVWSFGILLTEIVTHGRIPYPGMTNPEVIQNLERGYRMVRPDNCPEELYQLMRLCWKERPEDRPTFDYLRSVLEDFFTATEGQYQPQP
Binding assays used specific radioligands (tritiated, iodinated) with non-radioactive competitive displacement ligands in agonist or antagonist protocols (as indicated) and various reference compounds and inhibitors to titrate specific binding to receptors and transporters. Most enzyme assays (CYPs, kinases, phosphatases, proteases, HDACs) used recombinant protein and specific substrates (fluorescence mostly, some colorimetric and radioactive) and inhibitors, followed by a biochemical separation of substrate and product. All assays for the biochemical HTS were initially run in duplicate at a single concentration (10 uM for CYP450 assays and 25 uM for all others). Assay-chemical combinations meeting a pre-defined threshold (e.g., 30% inhibition and other criteria defined below) were then run in singleton concentration-response format with maximum concentration of 20 uM for CYPs and 50 uM for all others. Each assay was run with positive and negative controls, and concurrent controls on every plate. The follow-up (secondary) screen tested active chemical-pairs in concentration series, as well as a few additional assays not tested in the primary screen, some selected negative inactives, and several cases re-run in the concentration series for confirmatory purposes.
In the case of `O=C(O)C(F)(F)C(F)(F)C(F)(F)C(F)(F)C(F)(F)C(F)(F)C(F)(F)F`, the outcome was inactive.

In the case of `S=C1NCCN1`, the result was inactive.

For `Cc1cnc(C2=NC(C)(C(C)C)C(=O)N2)c(C(=O)O)c1` (stereo not drawn), the result was inactive.

`CC[C@H](C)[C@H]1O[C@]2(C=C[C@@H]1C)C[C@@H]1C[C@@H](C/C=C(\C)[C@@H](O[C@H]3C[C@H](OC)[C@@H](O[C@H]4C[C@H](OC)[C@@H](NC)[C@H](C)O4)[C@H](C)O3)[C@@H](C)/C=C/C=C3\CO[C@@H]4[C@H](O)C(C)=C[C@@H](C(=O)O1)[C@]34O)O2`: the AC50 was 36 µM (active).

`CNC(=S)S`: the outcome was inactive.

With `O=S(=O)(O)C(F)(F)C(F)(F)C(F)(F)C(F)(F)C(F)(F)C(F)(F)C(F)(F)C(F)(F)F`, the AC50 was 43.9 µM (active).

Consider `O=C(Nc1ccccc1)Nc1cnns1`, for which the result was inactive.

With `C=CCC1=C(C)[C@@H](OC(=O)[C@@H]2[C@@H](C=C(C)C)C2(C)C)CC1=O`, the result was inactive.

Values taken from PubChem BioAssay AID2283170 (EPA ToxCast).
